± gives the standard deviation of the averaged measurements.
Assays:
Conditions in all cases: concentration: 10 µM; 24 h
[1] = system: HCC1569; experiment: cell number relative to DMSO (% of DMSO); higher = more cells (less growth inhibition / toxicity)
Outline: (§1)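 Cell number or H1.0 nuclear intensity appears as percent of the plate control, based on the median of replicates. Measurements came from HCC1569 and TDF cells exposed in triplicate to compounds at 10 µM for 24 h at 37 °C, then imaged in six fields per well at ×10. Positional effects were smoothed out of HCC1569 values.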

[2] = system: TDF; experiment: as above
Outline: as §1

[3] = system: TDF; experiment: H1.0 immunofluorescence intensity relative to DMSO (% of DMSO); higher = stronger H1.0 induction, active = 120 or more
Outline: as §1

[4] = system: HCC1569; experiment: H1.0 immunofluorescence intensity relative to DMSO (% of DMSO); higher = stronger H1.0 induction, active = 140 or more
Outline: as §1
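Throughout, for H1.0 immunofluorescence intensity relative to DMSO: TDF is a line of transformed human dermal fibroblasts of mesenchymal origin.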
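Throughout, for cell number relative to DMSO: TDF denotes transformed human dermal fibroblasts of mesenchymal origin.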

Compound | cell number [1] | cell number [2] | H1.0 immunofluorescence intensity [3] | H1.0 immunofluorescence intensity [4]
CN(C)CCC(c1ccc(Cl)cc1)c1ccccn1 (centres undefined) [Chlorpheniramine] | 100 | 98.1 | 96.2 (inactive) | 105 (inactive)
COC(=O)C1=C(C)NC(C)=C(C(=O)OCC(C)C)C1c1ccccc1[N+](=O)[O-] (centres undefined) [Nisoldipine] | 94.9 | 104 | 89.9 (inactive) | 116 (inactive)
CN(CCOc1ccc(CC2SC(=O)NC2=O)cc1)c1ccccn1.O=C(O)C=CC(=O)O (centres undefined) [Rosiglitazone maleate] | 103 | 113 | 92.5 (inactive) | 101 (inactive)
CC(=O)NC(CSCC=C(C)CCC=C(C)CCC=C(C)C)C(=O)O (centres undefined) [Acetyl-farnesyl-cysteine] | 100 | 104 | 97.2 (inactive) | 96.3 (inactive)
O=C(Nc1ccc(S(=O)(=O)Nc2nccs2)cc1)C(c1ccccc1)c1ccccc1 | 93.6 | 105 | 86 (inactive) | 108 (inactive)
CCNC(=O)C1OC(n2cnc3c(N)nc(NCCc4ccc(CCC(=O)O)cc4)nc32)C(O)C1O.Cl (centres undefined) | 118 | 96 | 103 (inactive) | 102 (inactive)
CCN(CC)CCOc1ccc(C(=C(Cl)c2ccccc2)c2ccccc2)cc1 [Clomiphene] | 99.9 | 88.3 | 98 (inactive) | 116 (inactive)
NC1CCCCC1N.O=C([O-])C(=O)[O-].[Pt+2] (centres undefined) [Oxaliplatin] | 87.5 ± 5.5 | 87.2 ± 18 | 97.9 (inactive) | 121 (inactive)
CC(NC(=O)C(C#N)=Cc1ccc(O)c(O)c1)c1ccccc1 (centres undefined) [Tyrphostin AG 527] | 91.2 | 89.2 | 87.7 (inactive) | 107 (inactive)
OCC1OC(n2cnc3c(NC4CC5CCC4C5)ncnc32)C(O)C1O (centres undefined) | 99.1 | 92.5 | 96.9 (inactive) | 91.9 (inactive)
CC(C)CCCC(C)C1CCC2C3CCC4=CC(N=O)CCC4(C)C3CCC12C [(20S)-cholest-4-en-3-one oxime] | 99.4 | 110 | 90.2 (inactive) | 101 (inactive)
CC(N)C12CC3CC(CC(C3)C1)C2 (centres undefined) [Rimantadine] | 99.7 | 107 | 93.4 (inactive) | 112 (inactive)
CC(C)NCC(O)c1ccc(O)c(O)c1 (racemic) [DL-Isoproterenol] | 107 | 108 | 93.8 (inactive) | 101 (inactive)
CN1C(CC(=O)c2ccccc2)CCCC1CC(O)c1ccccc1.Cl (centres undefined) | 102 | 90.9 | 102 (inactive) | 99.2 (inactive)
COc1ccc(CN(CCN(C)C)c2ccccn2)cc1.O=C(O)C=CC(=O)O [Mepyramine maleate] | 106 | 94.8 | 92.3 (inactive) | 100 (inactive)
Cc1cc(C2CCCCC2)n(O)c(=O)c1.NCCO [Ciclopirox ethanolamine] | 78.7 | 58.8 | 93.2 (inactive) | 102 (inactive)
COc1cc2c(cc1OC)C(=O)C(CC1CCN(Cc3ccccc3)CC1)C2.Cl.Cl (centres undefined) [Donepezil.HCl] | 101 | 114 | 95.8 (inactive) | 105 (inactive)
CCCCC=CCCCCCCCC(=O)O [9(E)-Tetradecenoic acid] | 98.8 | 106 | 98.8 (inactive) | 98 (inactive)
CCCCCC=CCC=CCC=CCCCCCCC(=O)O [Dihomo-γ-linolenic acid] | 99.6 | 98.6 | 96.3 (inactive) | 97.7 (inactive)
O=C(O)C1CCCNC1C(=O)O (mixture of isomers) | 108 | 110 | 96.4 (inactive) | 96.7 (inactive)
Nc1ccc(S(=O)(=O)Nc2ccnn2-c2ccccc2)cc1 [Sulfaphenazole] | 107 | 113 | 89.8 (inactive) | 106 (inactive)
COc1cc2c(cc1OC)-c1cc(=Nc3c(C)cc(C)cc3C)n(C)c(=O)n1CC2.Cl [Trequinsin.HCl] | 102 | 107 | 92.8 (inactive) | 118 (inactive)
Cl.Nc1cc(Cl)c(NC2=NCCN2)c(Cl)c1 [p-Aminoclonidine hydrochloride] | 100 | 114 | 97.1 (inactive) | 88.3 (inactive)
Nc1nc(=O)c2ncc(=O)[nH]c2[nH]1 [Isoxanthopterin] | 104 | 108 | 92.2 (inactive) | 94.9 (inactive)
NCCCC(O)(P(=O)([O-])O)P(=O)(O)O [Alendronate] | 106 | 102 | 94.3 (inactive) | 117 (inactive)
N[C@@H](Cc1ccc(O)c(I)c1)C(=O)O [3-Iodo-L-tyrosine] | 108 | 110 | 87.8 (inactive) | 88.9 (inactive)

Compound | cell number [1] | cell number [2] | H1.0 immunofluorescence intensity [3] | H1.0 immunofluorescence intensity [4]
CC(C)NCC(O)COc1cccc2ccccc12 (stereo not drawn) [Propranolol S(-)] | 102 | 104 | 102 (inactive) | 101 (inactive)
C#CC1(O)CCC2C3CCC4=CC(=O)CCC4C3CCC21CC (centres undefined) [Levonorgestrel] | 100 | 91.5 | 99.8 (inactive) | 98.5 (inactive)
CCCN(CCC)CCc1cccc2c1CC(=O)N2.Cl [Ropinirole hydrochloride] | 101 | 95.8 | 96.1 (inactive) | 101 (inactive)
CCCOC(=O)c1c(-c2ccccc2)nc(CC)c(C(=O)SCC)c1CCC | 102 | 90.7 | 93.7 (inactive) | 96.3 (inactive)
Cn1c(=O)c2[nH]c(-c3ccccc3)nc2n(C)c1=O [1,3-Dimethyl-8-phenylxanthine] | 105 | 110 | 88 (inactive) | 92 (inactive)
CCc1cccc2c3c([nH]c12)C(CC)(CC(=O)O)OCC3 (centres undefined) [Etodolac] | 98.6 | 101 | 97 (inactive) | 105 (inactive)
O=C1Nc2ccc(Cl)cc2C1=Cc1cc(Cl)c(O)c(Cl)c1 [PKR Inhibitor, Negative Control] | 101 | 98.8 | 95.1 (inactive) | 128 (inactive)
NC(CCC(=O)NC(CS)C(=O)NCC(=O)O)C(=O)O (centres undefined) [Glutathione] | 101 | 96.1 | 91 (inactive) | 93 (inactive)
CC(C)NCC(O)c1ccc(O)c(O)c1.Cl (single isomer, unassigned; (-)) [(-)-Isoproterenol hydrochloride] | 104 | 107 | 89.5 (inactive) | 93.8 (inactive)
OCCC#Cc1nc(-c2ccc(F)cc2)c(-c2ccncc2)n1CCCc1ccccc1 | 91.8 | 105 | 82.7 (inactive) | 111 (inactive)
CCN(CC)C(=S)SSC(=S)N(CC)CC [Disulfiram] | 93.4 ± 1.7 | 39 ± 4.7 | 123 (active) | 116 (inactive)
O=c1cc(N2CCOCC2)oc2c1ccc1ccccc12 [NU 7026 - 2-(4-Morpholinyl)-4H-naphthol[1,2-b]pyran-4-one] | 96 | 106 | 94 (inactive) | 105 (inactive)
CS(=O)(=O)O.CSc1ccc2c(c1)C(N1CCN(C)CC1)Cc1ccccc1S2 (centres undefined) [Methiothepin mesylate] | 91.1 | 102 | 111 (inactive) | 128 (inactive)
N#Cc1c(-c2ccccc2)no[n+]1[O-] [4-Phenyl-3-furoxancarbonitrile] | 64.2 | 93.3 | 93.2 (inactive) | 122 (inactive)
Cc1ccc(-c2n[nH]c3c2C(c2cccc(O)c2)N(c2ccc(C(=O)O)cc2)C3=O)cc1 (centres undefined) | 103 | 92.6 | 95 (inactive) | 116 (inactive)
Cl.Nc1ccn(C2OC(CO)C(O)C2O)c(=O)n1 [Cytosine-1-beta-D-arabinofuranoside hydrochloride] | 75.3 | 45.5 | 121 (active) | 100 (inactive)
CCCCCCCCc1ccc(CCC(N)(CO)CO)cc1.Cl | 13.6 | 17.4 | 210 (active) | 173 (active)
O=C(Nc1cccc(Nc2nccc(Nc3cccc(C(F)(F)F)c3)n2)c1)C1CC1 [Aurora Kinase Inhibitor III] | 63 ± 1.4 | 35.8 ± 3.4 | 129 (active) | 247 (active)
N=C1SC(=Cc2ccc(-c3ccc4c(c3)C(=O)NC4=O)o2)C(=O)N1c1ccc(Br)cc1 [Bioymifi] | 94.2 | 67.9 | 96.5 (inactive) | 277 (active)
COc1cc(-c2oc3cc(O)cc(O)c3c(=O)c2OC2OC(CO)C(O)C(O)C2O)ccc1O (centres undefined) [Isorhamnetine-3-glucoside] | 102 | 98.2 | 97.6 (inactive) | 85.8 (inactive)
O=c1c(O)c(-c2cc(O)c(O)c(O)c2)oc2cc(O)ccc12 [Robinetine] | 99 | 105 | 98.3 (inactive) | 90.7 (inactive)
CCCCCCCCCCCCCCCC(O)C(N)CO (racemic) [DL-Dihydrosphingosine] | 103 | 101 | 96.2 (inactive) | 100 (inactive)
Oc1cc(O)c2c(c1)OC(c1ccc(O)c(O)c1)C(O)C2 (single isomer, unassigned; (-)) [(-)-Epicatechin] | 102 | 106 | 100 (inactive) | 89.2 (inactive)
O=C(O)C1CCNCC1 [Isonipecotic acid] | 102 | 104 | 91.5 (inactive) | 91.2 (inactive)
Cc1[nH]c2ccccc2c1CC(=O)N[C@@H](Cc1ccccc1)C(=O)N(C)c1ccccc1 | 100 | 109 | 88.8 (inactive) | 119 (inactive)
